Assay results reported in PubChem BioAssay AID1981 (Southern Research Specialized Biocontainment Screening …, 2009).
Among all 2,200 compounds or so, about 480 (22%) were called active. The rule behind the calls is not given here. Only a sample is shown. Entries that show only a call come without a potency. Potency and affinity values are given separately.

Assay: S. Typhimurium GFP fluorescence modified counterscreen for PhoP regulon inhibitor project dose response (AID 1981)
Details: 4 h; series mostly up to 150 µM

SMILES | outcome
CCc1c(C)c2cc(Cl)c(O)c(CN3CCCCC3)c2oc1=O | inactive
Cc1onc(-c2c(F)cccc2Cl)c1C(=O)Nc1cccc(Cn2cccn2)c1 | inactive
NC(CSC12CC3CC(CC(C3)C1)C2)C(=O)O (stereo not given) | inactive
Cn1c(CN2CCCCC2)nc2cc(NS(=O)(=O)c3ccc(Cl)cc3)ccc21 | inactive
COc1ccc2c(c1)[nH]c1c(N3CCN(Cc4ccc5c(c4)OCO5)CC3)ncnc12 | inactive
O=C(NCCNc1ccc([N+](=O)[O-])cc1C(F)(F)F)c1ccc(F)cc1 | inactive
COCCNS(=O)(=O)c1cccn1-c1ncc(C(F)(F)F)cc1Cl | inactive
CCCCn1c(SCC(=O)Nc2nnc(CC)s2)nc2c1c(=O)n(C)c(=O)n2C | inactive
CCn1nc(C(=O)NCc2ccco2)c(Cl)c1Cl | inactive
Cc1cccc(C(=O)NC(=S)Nc2ccc(N3CCOCC3)cc2)c1 | inactive
CCOC(=O)CSc1n[nH]c(NC(=O)c2cccc(C)c2)n1 | inactive
Cc1cc(C)c2nc(NNC(=O)c3ccc(S(=O)(=O)N4CCc5ccccc5C4)cc3)sc2c1 | inactive
O=C(O)CCCCCN1C(=O)c2ccc(C(=O)O)cc2C1=O | inactive
O=C(/C=C/c1ccccc1Cl)c1ccccc(=O)c1O | inactive
Cc1ccc(NC(=O)c2ccccc2)s1 | inactive
CC1=C(C(=O)Nc2cccnc2)C(c2ccccn2)n2nnnc2N1 (stereo not given) | inactive
Cc1cccnc1NC(=O)CCCN1C(=O)c2ccccc2C1=O | inactive
CC(=O)c1cccc(NC(=O)Nc2cccs2)c1 | inactive
CC1(C)CC(=O)C=C(Nc2ccccc2NC(=O)c2cnccn2)C1 | inactive
COc1ccc(N2CCN(C(=O)Nc3ccc(S(=O)(=O)N(C)C)cc3)CC2)cc1 | inactive
Cc1ccc(S(=O)(=O)N(CC(=O)N=Nc2c(O)[nH]c3ccccc23)c2ccc(C)c(C)c2)cc1 | inactive
NC(N)=Nc1nc(C2COc3ccccc3O2)cs1 (stereo not given) | inactive
O=C(CSCc1nc2ccccc2[nH]1)Nc1ccc2ccccc2c1 | inactive

SMILES | outcome
COc1cc(CNCc2ccccn2)ccc1OCC(=O)NC(C)(C)C | inactive
O=S(=O)(/N=C(/Nc1cccc2ccccc12)c1ccccc1)c1cccs1 | inactive
FC(F)(F)COc1nc(OCC(F)(F)F)nc(N2CCN(c3ccccc3)CC2)n1 | inactive
COc1cccc(C2CC(=O)Nc3cc(OC)c(OC)c(OC)c32)c1OC (stereo not given) | inactive
COCCn1c(-c2ccccc2F)n[nH]c1=S | inactive
COc1ccc(C(=O)NCCC2=CCCCC2)cc1OC | inactive
C1=C(CCNc2ncnc3c2[nH]c2ccccc23)CCCC1 | inactive
O=C(NC1CCCCC1)n1c(=O)oc2ccc(Cl)cc21 | inactive
COc1ccc(C2C(C(=O)c3cccs3)=C(O)C(=O)N2c2nnc(C)s2)cc1OC (stereo not given) | inactive
Nc1ccc2c(c1)C(=O)N(CC1CCCO1)C2=O (stereo not given) | inactive
Cc1cccc(Nc2c3c(nc4ccccc24)CCC3)c1 | inactive
c1ccc(CNc2c3c(nc4ccccc24)CCC3)cc1 | inactive
Cc1cccc(N2CCc3c2nc2ccccc2c3N)c1 | inactive
CCOc1ccc(Nc2nc(NCCN3CCOCC3)nc(OC)n2)cc1 | inactive
CCc1ccc(Nc2nc(N)nc(CSc3nc4ccccc4s3)n2)cc1 | inactive
Oc1cccc(Nc2c3ccccc3nc3ccccc23)c1 | inactive
Cc1cccc(Nc2nc(N)nc(CN3CCN(c4ccccc4)CC3)n2)c1 | inactive
CCOC(=O)c1cnc2ccccc2c1Nc1ccc2c(c1)OCCO2 | inactive
CC1(C)CC(=O)C(C=Nc2ccc(Cl)cn2)=C(O)C1 | inactive
Cc1cc(C)n(-c2ccc(C(=O)OCC(=O)Nc3ccc([N+](=O)[O-])cc3)cc2)n1 | inactive
O=C(NCCc1ccc(Cl)cc1)/C(=C/c1cccnc1)NC(=O)c1ccccc1 | inactive
S=C(NCc1cccnc1)Nc1cccc(Cl)c1 | inactive
CCOc1ccc(S(=O)(=O)Nc2ccc(C(=O)N/N=C/c3c(C)nn(-c4ccccc4)c3N3CCCC3)cc2)cc1 | inactive

SMILES | outcome
Cc1cccc(NC(=O)Cn2c(/C=C/c3ccccc3)nc3ccccc32)c1 | inactive
CC1CCCCN1Cc1cnc(Cl)s1 (stereo not given) | inactive
Cc1ccc2nc(Cc3ccc(N)cc3)[nH]c2c1 | inactive
Cc1ccc(-c2csc(N=C(N)N)n2)c(C)c1 | inactive
Cc1ccc(-c2nc3ccccc3s2)cc1S(=O)(=O)N1CCCC1 | inactive
Cn1c(SCC(=O)N2c3ccccc3CCc3ccccc32)nnc1-c1cc2ccccc2cc1O | inactive
O=S(=O)(NC1=NCCCCC1)c1cccs1 | inactive
Cc1ccc(NC(=O)C2CC(=O)NC(N3CCCCC3)=N2)cc1Cl (stereo not given) | inactive
Cc1nn(CCOc2ccccc2)c(=O)n1-c1ccc(F)cc1 | inactive
CC(Cc1ccccc1Sc1ccccc1O)N(C)C (stereo not given) | inactive
CC(CCc1ccccc1)NC(=O)c1ccccc1 (stereo not given) | inactive
CC(C)CCn1c(SCC(=O)N2CC(=O)Nc3ccccc32)nc2scc(-c3cccs3)c2c1=O | inactive
O=C(O)C1(P(=O)(c2ccccc2)c2ccccc2)CCC1 | inactive
N#Cc1c(-c2ccccc2)ccn(Cc2cccc(Cl)c2)c1=O | inactive
COc1ccc(-c2nc3ncccc3n2O)cc1 | inactive
Nc1ccccc1NC1=CC(=O)CC(c2ccco2)C1 (stereo not given) | inactive
CCn1cc(C(=O)O)c(=O)c2cnc(N3CCN(C(=S)NC(=O)c4ccc(Cl)cc4)CC3)nc21 | inactive
CCn1cc(C(=O)OCC(=O)Nc2ccc(S(=O)(=O)N3CCCC3)cc2)c(=O)c2ccc(C)nc21 | inactive
COc1ccccc1N1CCN(C(=O)CSc2nc3ccccc3o2)CC1 | inactive
O=C(O)Cn1cc(C(=O)c2ccco2)c2ccccc21 | inactive
O=S(=O)(c1ccc(S(=O)(=O)N2CCN(C/C=C/c3ccccc3)CC2)cc1)N1CCCC1 | inactive
NS(=O)(=O)c1ccc(Nc2nc(-c3ccc(O)cc3)cs2)cc1 | inactive
Fc1cccc(NCc2cn3ccccc3n2)c1 | inactive

SMILES | outcome
CNc1nnc(-c2cccc(N(C)C)c2)s1 | inactive
COC(=O)c1c(C)[nH]c(C(C)=O)c1C | inactive
COc1ccc2c(c1)C1C=CCC1C(c1cc3c(cc1Br)OCO3)N2 (stereo not given) | inactive
COc1ccc(C(=O)N2CCc3cc(OC)c(OC)cc3C2)cc1OC | inactive
COc1ccc(S(=O)(=O)N2CCN(Cc3ccccc3)CC2)cc1 | inactive
COc1ccc(C(=O)On2c(-c3ccc(Br)cc3)nc3ccccc3c2=O)cc1 | inactive
COc1cccc(/C=N/n2c(C)nc3ccccc32)c1OC | inactive
CCCn1c(N)nc2ccccc21 | inactive
COc1ccc2c(c1)nc(N)n2Cc1ccccc1 | inactive
CSc1nc2ccccc2n1Cc1cccc(F)c1 | inactive
CCCCn1c(N)nc2ccccc21 | inactive
CCOc1cc(S(=O)(=O)N2CCN(CC)CC2)ccc1Cl | inactive
CC(C)Cn1cnc2sc3c(c2c1=N)CCCC3 | inactive
CCn1c(C)cc(=S)c2ccccc21 | inactive
CC(C)(C)C1CCC2(CC1)Nc1cccc3cccc(c13)N2 | inactive
Cc1ccc(C(=O)CSc2ncnc3sc4c(c23)CCCC4)cc1 | inactive
c1ccc(Cn2nnc3c(NCc4ccc5c(c4)OCO5)nc(C4CC4)nc32)cc1 | inactive
CCC(CC)C(=O)N1c2ccc(F)cc2CCC1C (stereo not given) | inactive
Cc1nc(N2CCN(Cc3ccccc3)CC2)nc2c1C(=O)CC(C)C2 (stereo not given) | inactive
Cc1cc(/C=N/NC(N)=S)c(C)n1-c1ccc(Cl)c(Cl)c1 | inactive
Cn1cccc1CC(=O)N/N=C/C(Cl)=C/c1ccccc1 | inactive
CSc1ccc2c(c1)C(N1CCN(C)CC1)Cc1ccccc1S2 (stereo not given) | inactive
c1ccc2c(c1)Sc1ccccc1N2CC1CN2CCC1CC2 (stereo not given) | inactive

SMILES | outcome
O=C(CSc1nc2ccccc2o1)Nc1ccc(N2CCOCC2)cc1 | inactive
O=C1CC(c2ccccc2)n2nc(NC(=O)c3ccccc3)nc2N1 (stereo not given) | inactive
CCN(c1ccc(OCC(=O)OCC(=O)Nc2ccc(F)c(F)c2F)cc1)S(=O)(=O)c1ccccc1 | inactive
O=C(Cc1n[nH]c(=O)c2ccccc12)OCC(=O)c1ccc2c(c1)OCCO2 | inactive
CC1CCN(C(c2cc3cc4c(cc3[nH]c2=O)OCO4)c2nnnn2CC2CCCO2)CC1 (stereo not given) | inactive
COc1ccc(N(CC(=O)Nc2ccccc2SC)S(C)(=O)=O)cc1OC | inactive
Nc1cc(N)nc(SCc2cc(=O)oc3cc4c(cc23)CCC4)n1 | inactive
Nc1nnc(Sc2ccc(Cl)cc2[N+](=O)[O-])s1 | inactive
CCN(CC)S(=O)(=O)c1ccc2[nH]cc(C(=O)NCCc3ccccc3)c(=O)c2c1 | inactive
O=C(CSc1nccc(=O)[nH]1)N1c2ccccc2CCc2ccccc21 | inactive
O=C(CSc1nc(Nc2ccccc2)nc(N2CCOCC2)n1)Nc1ccc([N+](=O)[O-])cc1 | inactive
Cc1cc(=O)oc(C)c1C(=O)NCc1cccnc1 | inactive
O=C(NNc1nc(-c2ccccc2)cs1)c1ccco1 | inactive
COc1ccc(Cl)cc1Nc1nc(-c2sc(NC(=O)c3ccco3)nc2C)cs1 | inactive
Cc1cc(C)cc(OC(=O)CS(=O)c2ccc(C(F)(F)F)cc2[N+](=O)[O-])c1 (stereo not given) | inactive
c1ccc2c(c1)[nH]c1c(N3CCCC3)ncnc12 | inactive
O=C(CCCNS(=O)(=O)c1ccccc1)NCc1ccco1 | inactive
O=Cc1cccn1Cc1ccccc1[N+](=O)[O-] | inactive
CCN1CCN(c2oc(COc3ccc(Cl)cc3)nc2C#N)CC1 | inactive
CCOC(=O)c1cnc2ccc(OCC)cc2c1N1CCN(c2ccccc2)CC1 | inactive
COc1ccc2cc(C#N)c(NC(C)C)nc2c1 | inactive
COc1cc(C2NC(=O)NC(c3ccccc3)=C2C(C)=O)ccc1OCC(=O)O (stereo not given) | inactive
CC1CCCC(C)N1/N=C/c1c[nH]c2ccc(Br)cc12 (stereo not given) | inactive
